From PubChem BioAssay (NCI)
About 83,000 compounds went through this panel and 20% of them were active in at least one assay; those are over-represented in the sample as a whole.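 The endpoint reported here, percent growth, reads 100 for growth as untreated, 0 for no net growth and -100 for all cells dead.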 Values without a mark were called inactive. Activity calls are given as the source filed them. The calls were made as follows: active = growth percent below 10; inactive = the rest.

How the values were obtained:
Assay in all cases: NCI-60 one-dose screen, 48 h (100 = growth as untreated, 0 = no growth, -100 = all killed)
Conditions in all cases: 10 µM
[1] = tested on: NCI-H23 lung
[2] = tested on: NCI-H226 lung
[3] = tested on: HOP-62 NSCLC
[4] = tested on: NCI-H460 lung
[5] = tested on: NCI-H522 lung
[6] = tested on: A549/ATCC NSCLC
[7] = tested on: 786-0 renal
[8] = tested on: COLO 205 colon
[9] = tested on: HOP-92 NSCLC

SMILES	growth [1]	growth [2]	growth [3]	growth [4] [%]	growth [5]	growth [6]	growth [7]	growth [8]	growth [9]
COc1ccc(/C=C2\CCCC3C2=Nc2ccccc2NC3c2ccc(OC)cc2)cc1 (centres undefined)	78.7%	94.9%	128%	94.8	6.67% (active)	88.5%	101%	116%	–
COc1nc2c(c(=O)n1C)CN(c1ccccc1)C(=O)C(C)N2 (centres undefined)	95.7%	95.6%	88.1%	104	84.6%	99.2%	97.5%	115%	–
Cc1ccc(NC(=O)N2CCCCC2)cc1[N+](=O)[O-]	91.1%	94.9%	84.2%	108	-29.1% (active)	39.5%	102%	99.4%	–
S=C1N(c2ccccc2)CN(C2CCCCC2)CN1c1ccccc1	100%	98.7%	99.9%	105	-29.7% (active)	45.5%	100%	112%	–
COc1ccc(C2CC(c3cc(OC)c(OC)c(OC)c3)=NN2)cc1 (centres undefined)	86.6%	93.2%	98.1%	51.5	53.3%	51.7%	92.1%	55.1%	–
COc1cc2cc(Oc3ccc(NC(=O)c4ccccc4)cc3)c(C)nc2cc1OC	83.5%	9.16% (active)	43.8%	94.8	7.6% (active)	89.6%	118%	109%	–
c1ccc(CSc2ncccc2-c2nnc(SCCN3CCOCC3)o2)cc1	104%	114%	116%	122	105%	112%	–	–	–
O=C(CCC(C(=O)c1ccccc1)c1ccccc1)c1ccccc1 (centres undefined)	78.6%	83.1%	76.8%	76.2	3.51% (active)	61.9%	82.7%	79.7%	–
CC(=O)Nc1ccc(S(=O)(=O)N/N=C(\C)c2ccc(C)cc2C)cc1	105%	107%	100%	106	91.1%	99.9%	105%	103%	–
CC(C1=C(CN(C(=O)Cc2cn(-c3ccccc3)nc2-c2ccc(Cl)cc2)C(C)C)Cc2ccccc21)c1ccccn1 (centres undefined)	55.3%	69.9%	92.7%	–	44.2%	61%	68.2%	66.7%	62.2%
CS(=O)(=O)c1nccc(-c2c(-c3cccc(OCCN4CCOCC4)c3)nc3sccn23)n1	90.3%	83.9%	76.9%	–	-63.3% (active)	94.5%	90.6%	–	27.9%
COC(=O)c1c[nH]c2cc(OC(C)C)c(OC(C)C)cc2c1=O	97.6%	92.9%	37.9%	–	94.3%	61.8%	110%	–	80.5%
Cc1ccc(C(=O)C2C(=O)C3CCC2C3)cc1 (centres undefined)	94.4%	99.2%	99.6%	–	101%	102%	104%	100%	98%
O=C(CCl)Nc1ccc(Cc2ccc(NC(=O)CCl)cc2)cc1	-10.4% (active)	-16.2% (active)	33.2%	–	-81% (active)	25.3%	-20.2% (active)	-56.1% (active)	46.3%
O[C@@H]1CO[C@H]2[C@@H]1OC[C@@H]2O	109%	109%	107%	–	111%	96.9%	109%	119%	108%
CN(C)CCOc1cccc(NC2=C(Cl)C(=O)C(Nc3cccc(OCCN(C)C)c3)=C(Cl)C2=O)c1	-59.5% (active)	-74.6% (active)	-82.9% (active)	–	-91.3% (active)	57.9%	-86.4% (active)	-82.9% (active)	-70.1% (active)
NC1=CC(=O)C(=O)c2cccnc21	18.7%	82.4%	80.2%	–	59.8%	43.9%	99.7%	98.7%	149%

SMILES	growth [1]	growth [2]	growth [3]	growth [4] [%]	growth [5]	growth [6]	growth [7]	growth [8]	growth [9]
CC1CCCC(C(=O)O)C1C(=O)O (centres undefined)	98.1%	96.7%	87.7%	–	80.8%	78.3%	94%	102%	86.1%
CCOc1ccccc1/C=N\N=C(\N)N/N=C/c1ccccc1OCC	23.7%	59.1%	43.7%	–	7.36% (active)	39.4%	21.4%	28.9%	46.5%
COC(=O)CC[C@@H](C)[C@H]1CC[C@H]2[C@@H]3CC[C@@H]4C[C@H](O)CC[C@]4(C)[C@H]3C[C@H](O)[C@]12C	116%	102%	109%	110	–	102%	107%	101%	–
CCCc1cn(CC(=O)Nc2nc3ccccc3s2)nn1	110%	106%	102%	–	93.8%	98.4%	108%	109%	109%
CC(C)(C)OC(=O)CN1CCc2c(sc3ncnc(N/N=C/c4cccc5ccccc45)c23)C1	40.6%	53.1%	45.5%	–	32.8%	43.7%	44.1%	18.4%	54.9%
CCN(CC)CCOc1cccc2c1C(=O)c1ccccc1C2=O	88.2%	93.8%	82.5%	–	84.3%	90.6%	93.1%	68.6%	71.2%
O=C(c1ccccc1)N(C(=O)c1ccccc1)N1CCCC1	96.4%	92.7%	104%	106	–	–	110%	110%	–
CCOC(=O)N/N=C/c1ccc(OC)c(OC)c1	113%	97.9%	112%	102	–	102%	104%	117%	–
O=[N+]([O-])c1cccc(/C=N/NC(=S)NC23CC4CC(CC(C4)C2)C3)c1	86.6%	48.4%	24.3%	–	88.8%	56.5%	79.8%	102%	64%
CCCCCCCCCCCC[n+]1c(C)cc(N)c2ccccc21	-36.8% (active)	11.1%	3.61% (active)	–	-29.7% (active)	57%	0.277% (active)	-66.7% (active)	-6.03% (active)
COc1cc(C)ccc1Oc1nc(Nc2ccc(N3CCOCC3)cc2)ncc1NC(=O)Nc1cc(C(F)(F)F)cc(C(F)(F)F)c1	72%	84.3%	58.5%	–	73.2%	14.5%	55%	109%	66.8%
O=C(CN(C1CCCCC1)C1CCCCC1)Nc1ccc(S(=O)(=O)c2ccc(NC(=O)CN(C3CCCCC3)C3CCCCC3)cc2)cc1	-36.6% (active)	0.397% (active)	-21.4% (active)	–	-74.4% (active)	2.61% (active)	-82.7% (active)	-70.6% (active)	-86.7% (active)
O=c1c(Br)ccc(Br)cc1Br	-51.8% (active)	97.5%	15.2%	36.1	–	–	-29.3% (active)	-70.6% (active)	–
CC(=O)Nc1ccc(S(=O)(=O)c2ccnc3cc(Cl)ccc23)cc1	68.2%	78.1%	99.1%	–	28.1%	85.3%	125%	95.3%	99.8%
COc1cc(-c2nn(-c3cccc(NC(=O)NCCNS(=O)(=O)c4ccc(Cl)cc4)c3)cc2-c2ccncc2)ccc1Cl	12.4%	27.3%	32.9%	–	7.66% (active)	13.3%	6.74% (active)	-64.2% (active)	-3.88% (active)
CC(C)(C)OC(=O)CC(S(=O)(=O)c1ccccc1)S(=O)(=O)c1ccccc1	102%	94.5%	103%	–	-36.4% (active)	112%	105%	-98.1% (active)	122%
